PubChem BioAssay (NCI)
Several values for one entry are separate records, joined by “and”; a condition that tells them apart may be missing. Equal entries are not always repeated. This is part of a sample that, as a whole, favours compounds with a hit. Of some 83,000 tested, about 20% had one in any assay.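 Assay: single dose, 48 h. Readout: percent growth (0 = no net growth; negative = cell death). Active: <10.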 Activity calls are given as the source filed them.

Test system: TK-10 renal
Assay: NCI-60 one-dose screen, 48 h (100 = growth as untreated, 0 = no growth, -100 = all killed)
Details: 10 µM unless noted

Compound	growth
O=C1N(c2ccccc2)N=C2c3ccncc3C3=NN(c4ccccc4)C(=O)C123 (stereo unspecified)	70.4% [100 µM] (inactive) and -59.4% [100 µM] (active)
C=C1C(=O)OC2C1CC(O)/C(C)=C\CCC1(C)OC21 (stereo unspecified)	76.7% [100 µM] (inactive) and -65% [100 µM] (active)
CN(C)CCNc1ccc(NCC[N+](C)(C)Cc2ccc([N+](=O)[O-])cc2)c2c1C(=O)c1c(O)ccc(O)c1C2=O	91.1% [100 µM] (inactive) and -23.2% [100 µM] (active)
C[C@]12CC[C@@H]3c4cc(Br)c(O)c(Br)c4CC[C@H]3[C@@H]1CC(Br)C2=O (stereo partly specified)	-93.2% [100 µM] (active) and -97.6% [100 µM] (active)
O=c1c2ncn(C3CCCCO3)c2n(-c2ccccc2)c(=S)n1-c1ccccc1 (stereo unspecified)	20.1% [100 µM] (inactive) and 23.9% [100 µM] (inactive)
CC(O)c1cc2c(s1)C(=O)c1ccsc1C2=O (stereo unspecified)	-46.9% [100 µM] (active) and -98.9% [100 µM] (active)
